Laboratory results from the supplement of paper PMC9694430.

Columns and labels:
Test in all cases: thermal shift delta Tm vs DMSO control; higher = stronger stabilization (binding)
Conditions in all cases: 12.5 µM; protein concentration 2 µM
LOC_OS02G45750-cb003 = tested on: LOC_OS02G45750-cb003
How it was run: (§1)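 Rice kinase domain constructs were expressed in E. coli, purified, and tested by differential scanning fluorimetry with compound added in DMSO. Each well of a 96-well plate held 19.5 μl of 2 μM kinase in 100 mM potassium phosphate pH 7.5, 150 mM NaCl, 10% glycerol and 5 × SYPRO Orange, and fluorescence was read from 25°C to 95°C at 0.05°C/s. The melting temperature shift is the mean of triplicates, taken against protein with DMSO alone after Boltzmann fitting.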

LOC_OS02G54510-cb004 = tested on: LOC_OS02G54510-cb004
How it was run: as §1

LOC_OS03G04050-cb001 = tested on: LOC_OS03G04050-cb001
How it was run: as §1

LOC_OS03G12390-cb001 = tested on: LOC_OS03G12390-cb001
How it was run: as §1

LOC_OS03G27990-cb004 = tested on: LOC_OS03G27990-cb004
How it was run: as §1

LOC_OS03G50450-cb001 = tested on: LOC_OS03G50450-cb001
How it was run: as §1

LOC_OS03G50810-cb003 = tested on: LOC_OS03G50810-cb003
How it was run: as §1

LOC_OS04G35114-cb001 = tested on: LOC_OS04G35114-cb001
How it was run: as §1

LOC_OS04G38480-cb003 = tested on: T1, LOC_OS04G38480-cb003
T1 sequence (whole entry): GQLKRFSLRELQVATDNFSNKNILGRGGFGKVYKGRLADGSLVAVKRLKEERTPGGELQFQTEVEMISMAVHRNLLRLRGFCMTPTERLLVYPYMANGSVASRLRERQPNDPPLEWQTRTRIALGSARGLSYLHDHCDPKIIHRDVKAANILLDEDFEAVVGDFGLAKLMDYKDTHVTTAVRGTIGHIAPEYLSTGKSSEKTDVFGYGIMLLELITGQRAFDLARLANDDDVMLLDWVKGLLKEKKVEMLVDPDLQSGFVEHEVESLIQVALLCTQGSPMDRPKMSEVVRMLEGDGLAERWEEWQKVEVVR
How it was run: as §1

LOC_OS04G41100-cb001 = tested on: T2, LOC_OS04G41100-cb001
T2 sequence (whole entry): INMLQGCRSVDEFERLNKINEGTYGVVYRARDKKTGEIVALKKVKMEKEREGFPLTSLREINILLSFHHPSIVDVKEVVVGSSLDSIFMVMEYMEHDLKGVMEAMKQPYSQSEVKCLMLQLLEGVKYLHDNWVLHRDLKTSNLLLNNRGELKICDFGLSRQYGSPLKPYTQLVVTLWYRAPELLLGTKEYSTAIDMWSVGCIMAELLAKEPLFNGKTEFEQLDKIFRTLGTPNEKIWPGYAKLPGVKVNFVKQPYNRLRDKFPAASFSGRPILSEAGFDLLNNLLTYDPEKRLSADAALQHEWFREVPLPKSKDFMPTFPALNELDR
How it was run: as §1

SMILES | thermal shift delta Tm (LOC_OS02G45750-cb003) [°C] | thermal shift delta Tm (LOC_OS02G54510-cb004) [°C] | thermal shift delta Tm (LOC_OS03G04050-cb001) [°C] | thermal shift delta Tm (LOC_OS03G12390-cb001) [°C] | thermal shift delta Tm (LOC_OS03G27990-cb004) [°C] | thermal shift delta Tm (LOC_OS03G50450-cb001) [°C] | thermal shift delta Tm (LOC_OS03G50810-cb003) [°C] | thermal shift delta Tm (LOC_OS04G35114-cb001) [°C] | thermal shift delta Tm (LOC_OS04G38480-cb003) [°C] | thermal shift delta Tm (LOC_OS04G41100-cb001) [°C]
Cn1c(=O)c(F)c(Nc2ccc(I)cc2F)c2c(=O)n(C[C@@H](O)CO)cnc21 | 1.03 | 0.28 | 0.51 | 0.07 | 0.21 | 0.15 | 0.78 | 0.35 | 0.83 | 0.43
C[C@@H](Nc1cc(F)cc(F)c1)c1cc(C(=O)N(C)C)cc2c(=O)cc(N3CCOCC3)oc12 | -0.34 | -0.01 | 0.03 | 0 | 0.1 | -0.15 | 0.15 | 0.51 | 1.21 | 0.16
COc1ccc([C@@H]2OC[C@H]3[C@@H]2CO[C@@H]3c2ccc(O[C@@H]3O[C@H](CO)[C@@H](O)[C@H](O)[C@H]3O)c(OC)c2)cc1OC [Forsythin] | 0.82 | -0.05 | 0.35 | 0.34 | 0.18 | 0.11 | 0.2 | -0.23 | -0.32 | -0.14
N#Cc1cnc(Nc2cc(NC[C@H]3CNCCO3)c(C(F)(F)F)cn2)cn1 | 3.09 | 0.4 | 0.6 | 0.36 | 0.89 | 0.52 | 1.11 | 1.35 | 1.02 | 0.96
CC(C)(CO)n1cc(C(=O)c2cncc(NC(=O)Cc3ccc(Cl)cn3)c2)c2cnc(N)nc21 | 1.08 | 0.19 | 0.46 | 0.3 | 0.39 | 0.47 | 0.51 | 0.51 | 1.37 | 0.41
O=C(/C=C/c1ccc2ccccc2n1)c1ccncc1 | 4.53 | -0.52 | 0.27 | -1.09 | 0.7 | 0.7 | 0.37 | 4.4 | 4.06 | 2.67
